Holding throughout (experiment): NCI-60 one-dose screen, 48 h (100 = growth as untreated, 0 = no growth, -100 = all killed)
Details in all cases: 10 µM unless noted

For assay [1], the system named is DU-145 prostate.
Assay [2] concerns K-562 leukemia.
In assay [3] the test system is MALME-3M melanoma.
The subject of assay [4] is MDA-MB-231 breast.
Assay [5] deals with RXF 393 renal.
For assay [6], the system named is SF-268 CNS.
For assay [7], the system named is SF-295 CNS.
In assay [8] the test system is SF-539 CNS.
The subject of assay [9] is UACC-257 melanoma.
Assay [10] relates to M14 melanoma.
Assay [11] concerns HCT-15 colon.
The test system of assay [12] is HT29 colon.
Assay [13] deals with SNB-75 CNS.
Assay [14] deals with SNB-19 CNS.
Assay [15] concerns U251 CNS.
The subject of assay [16] is PC-3 prostate.
Assay [17] relates to SK-MEL-5 melanoma.
Assay [18] deals with UACC-62 melanoma.
The test system of assay [19] is LOX IMVI melanoma.
The subject of assay [20] is SK-MEL-28 melanoma.

The structures appear in SMILES notation. This is part of a sample that, as a whole, favours compounds with a hit. Of some 83,000 tested, about 20% had one in any assay.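 Growth was measured after 48 h exposure to one concentration of compound in 96-well plates. Values under 10 count as active.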 Unmarked numbers belong to inactive results. Calls of active or inactive are those of the source.

Regarding `Cn1c(=O)cc2c3c(c(NCCCO)ccc31)C(=O)c1ccccc1-2`, the growth in [1] was 45.4%; in assay [2] it was 38.1%; in assay [3] it was 27.3%; in [4] it was 58.1%; in assay [5], 42.6%; in assay [6], 42.3%. Further, the growth was 42.8% in assay [7]; 50% in [8]; 64.2% in assay [9]; 55.3% in assay [10]; 39.5% in [11]; 23.1% in assay [12]. Moreover, the growth in assay [13] is 39.3%; in assay [14], 47.3%; in [15] it was 37.5%; in [16] it was 45.2%; in assay [17], 40.2%; in [18], 40.4%. In addition, the growth in assay [19] is 26.6%; in assay [20], 71.4%.
Regarding `O=c1c2cnn(-c3ccccc3)c2n2c(CN3CCOCC3)nnc2n1-c1ccccc1`, the growth in assay [1] was 105%; in assay [2], 88.2%; in [3], 124%; in assay [4] it was 106%; in assay [5] it was 119%; in assay [6] it was 104%. Further, the growth was 98.6% in assay [7]; 99.2% in assay [8]; 101% in [9]; 98.2% in assay [10]; 101% in [11]; 74.9% in [12]. Also, the growth in assay [13] is 98%; in assay [14] it was 106%; in [15], 89.4%; in [16], 78.2%; in [17], 102%; in assay [18] it was 98%. Moreover, the growth in [19] is 96.9%; in assay [20], 107%.
Take `CCOC(=O)C1=C(N)Oc2c(sc3c(F)cccc23)C1c1ccc(O)cc1` (stereo not given): the growth in [1] was 66.8%; in assay [2], 12.6%; in [3], 54.4%; in [4] it was 36.9%; in [5], 46.1%; in assay [6], 37%. In addition, the growth in [7] was 56.3%; in assay [8], 42.5%; in assay [9], 49.8%; in assay [10], 22.9%; in [11] it was 24.2%; in assay [12] it was 30.7%. The growth was 31.3% in [13]; 48.9% in assay [14]; 37.9% in assay [15]; 26% in [16]; 18% in assay [17]; 26.3% in [18]. Further, the growth is 36.4% in assay [19] and 46% in [20].
In the case of `Cc1cn(-c2cc(NC(=O)c3cccc(C#Cc4cccc5[nH]nc(N)c45)c3)cc(C(F)(F)F)c2)cn1`, the growth in [1] is 57.6%; in [2], 3.17% (active); in assay [3], 12.4%; in assay [4] it was 16.9%; in assay [5] it was -6.88% (active); in assay [6] it was 53.2%. The growth in assay [7] is 27.5%; in [8], 6.24% (active); in assay [9] it was 41.4%; in assay [10] it was 7.33% (active); in [11], 25.8%; in assay [12], 18.4%. Also, the growth in [13] was 48.1%; in [14], 55.5%; in assay [15] it was 43.7%; in assay [16] it was 20.9%; in assay [17], 34.5%; in assay [18], 5.82% (active). The growth in assay [19] was 7.02% (active); in assay [20], 23.5%.
`CCCCn1c(=O)[nH]c(N)c([C@@H]2c3c([nH]c(=O)n(CCCC)c3=O)Oc3ccc4ccccc4c32)c1=O`: the growth in assay [1] is 47.5%; in assay [2] it was 76.3%; in [3], 38.5%; in assay [4], 55.4%; in [5], 99.6%; in assay [6] it was 8.16% (active). The growth in assay [7] is 89.1%; in assay [8], 95.8%; in assay [9] it was 93%; in [10], 31.1%; in assay [11], 6.62% (active); in assay [12], -44.2% (active). Further, the growth is 87.1% in assay [13]; 64.2% in assay [14]; -20.7% (active) in [15]; 24.4% in assay [16]; 67% in [17]; 80.1% in [18]. The results for the growth in assay [19] and in [20] were -76.2% (active) and 44%, respectively.
As to `Cc1[nH]c(C(=O)Nc2ccccc2OC2CCNCC2)c(Cl)c1Cl`, the growth in assay [1] was 16.4%; in [2], -2.5% (active); in assay [3] it was -49.5% (active); in assay [4], -43.4% (active); in [5] it was -85.4% (active); in assay [6] it was 39.4%. Moreover, the growth was -20.2% (active) in assay [7]; -94.1% (active) in [8]; 13.7% in assay [9]; -51.6% (active) in assay [10]; 20.2% in [11]; -7.94% (active) in assay [12]. Besides, the growth in [13] is -28.9% (active); in assay [14], 33.4%; in [15], -4.3% (active); in assay [16], 43.1%; in assay [17], -40.6% (active); in assay [18], -79.9% (active). The growth is -88.3% (active) in assay [19] and 18.9% in [20].
As for `O=C(CSc1nc2ccc([N+](=O)[O-])cc2[nH]1)Nc1ccc([N+](=O)[O-])cc1`, the growth was 31.6% in assay [1]; 14.3% in assay [2]; 1.83% (active) in [3]; 33.3% in assay [4]; 29% in assay [5]; 27% in assay [6]. Moreover, the growth in assay [7] is 21.2%; in [8] it was 41.5%; in assay [9], 9.35% (active); in [10], 24.5%; in assay [11], 22.9%; in [12] it was 13.1%. For the same molecule, the growth in assay [13] is 29.7%; in [14], 12.4%; in assay [15], 13.7%; in assay [16], 12.7%; in [17], -12.7% (active); in assay [18], 2.77% (active). Further, the results for the growth in assay [19] and in assay [20] were 23.5% and 30.7%, respectively.
For the molecule `COc1ccc(C/C(C)=C(\c2ccc(Cl)cc2)c2ccc(OCCN3CCCCC3)cc2)cc1`, the growth in assay [1] is 110%; in [2], 67.3%; in [3], 106%; in [4], 93.3%; in [5], 85.1%; in assay [6], 99.6%. Moreover, the growth in assay [7] is 101%; in assay [8], 93.6%; in [9], 104%; in assay [10] it was 93.3%; in [11], 84.3%; in assay [12] it was 81.2%. Further, the growth in [13] is 89.3%; in assay [14], 93.5%; in [15], 92.1%; in assay [16], 94.6%; in assay [17] it was 107%; in [18], 83.8%. In addition, the growth in assay [19] was 104%; in assay [20], 101%.

Source of the values: PubChem BioAssay (NCI).
